High-throughput results deposited in PubChem BioAssay by National Center for Advancing Translational Sciences (NCATS).
In the library only some 2.1% were active in any assay of this set; here they are far more common.
aSyn rescue – inhibitors of alpha-synuclein toxicity in yeast | hit rate 0.14% among 370,000 | Yeast expressing alpha-synuclein, growth rescue, BacTiter-Glo, 24 h | Potency, µM (titrated, usually from 46.1 µM), for the others: at the highest dose growth rescue (activation), actives largely listed as activators; also: % of control where 0% means no effect; nearly all actives have a fitted effect of over 65% in size
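Readout is rescue of growth in alpha-synuclein-expressing yeast, so inhibitors of toxicity appear as activators. Growth after 24 hr at 30 deg C in galactose medium is quantified by luminescence.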
Abeta yeast res – compounds reversing amyloid beta toxicity in yeast; yeast expressing A-beta42, growth rescue, OD600, 48 h; response scale: 0% DMSO, 100% iron-clioquinol control; Potency, µM (titrated, usually from 46.1 µM), hits mostly activators; hit rate 0.063% among 410,000; also: nearly all actives have a fitted effect of over 55% in size
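Yeast growth medium received pinned compounds, then yeast cells expressing toxic A-beta were added; plates incubated at 30 C for 48 hr. Growth read as absorbance at 600 nm, normalized to DMSO and equimolar FeCl3 plus clioquinol controls.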
FUS suppressor – rescues growth of FUS-expressing yeast | S. cerevisiae FUS-expressing, growth rescue, OD600, 24 h | Potency, µM (doses to about 76.6 µM), actives largely listed as activators | hit rate 0.24% among 390,000;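 also: plate controls were DMSO vehicle for no effect and reference control for full effect; nearly all actives have a fitted effect of over 55% in size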
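Yeast FUS proteinopathy model; galactose-induced FUS (2%), starting OD 0.005. Cpds in dilution series, 24hr, 30C, 99% humidity. Abs 600 nm growth. Pos ctrl CP55940 (top 92uM final); neg ctrl DMSO.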
TDP43 rescue – TDP-43 toxicity inhibition in yeast; Potency, µM (doses to about 46.1 µM), inactives show top-dose growth rescue (activation), actives largely listed as activators; TDP-43 expressing yeast growth rescue, BacTiter-Glo, 24 h; AID 652104; hit rate 1.8% among 410,000; also: % of control where 0% means no effect; nearly all actives have a fitted effect of over 50% in size
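Readout is BacTiter-Glo luminescence of cell growth, so inhibitors register as activators. TDP-43-expressing yeast at OD600=0.02 in galactose medium, after raffinose pregrowth to mid-log, were incubated with compound for 24 hr at 30 deg C.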
The depositor's hits bear a star; i = inactive; u = inconclusive; x = not tested or not shown; ! = not active in a repeat; [ ] = remark or other dose. Calls follow the shape of the dose curve; as a rule, active = well fitted curve in the direction sought with a large enough effect; inconclusive = small, poorly fitted or top-dose-only effect, or another doubt; inactive = no such curve, though single readings can be large; an effect the other way counts as inactive or inconclusive. Potency is read from the fitted curve at half-maximal effect.

SMILES	aSyn rescue	Abeta yeast res	FUS suppressor	TDP43 rescue
CC(C)(C)OC(=O)NCCCC[C@H](NC(=O)c1nc[nH]c1C(=O)NC1CCN(C(=O)OC(C)(C)C)CC1)C(=O)OC(C)(C)C	-9%	i	14µM*	15%
OC(c1ccc(Cl)cc1)c1ncc(-c2ccc(Oc3ccccc3)cc2)[nH]1 (configuration not stated)	-1%	i	u	20µM*
N#CCSc1nnc(COc2cccc3ccccc23)n1-c1ccccc1	0%	i	i	20µM*
CC(NCc1ccco1)C(=O)N1CCCN(C)CC1 (configuration not stated)	x	x	i	x
Nc1nc2ccc(OC(F)(F)F)cc2s1	x	i	i	13µM*
COC(=O)N1CCCc2cc(S(=O)(=O)NCc3ccccc3)ccc21	18µM*	i	i	13%
Cc1ccccc1C(=O)Nc1nc2c(s1)CC(C(C)(C)C)CC2 (configuration not stated)	x	i	i	u
COc1ccc(NCc2ccc([N+](=O)[O-])s2)cc1	20%	i	i	u
O=C(Cc1cccs1)N(Cc1cccs1)C1(C(=O)NC2CCCC2)CCCCC1	0%	i	i	20µM*
COC(=O)[C@]12C[C@H](CC(=O)N3CCCC3)C(=O)N(CCc3ccc(OC)c(OC)c3)C1=C[C@H](C1CCCC1)O[C@@H]2C	x	x	i	x
Cc1cccc(C(=O)NC(=S)NNC(=O)c2ccc(Cl)cc2)c1	u	3.2µM*	x	u
Cc1ccc[n+](CC(=O)Nc2ccc([N+](=O)[O-])cc2)c1	-11%	i	i	8.9µM*
Cc1ccc(N(CC(=O)N2CCN(c3ccc(F)cc3)CC2)S(=O)(=O)c2c(C)noc2C)cc1	1%	u	i	16µM*!
Cc1ccc(C(=O)Nc2ccccc2)cc1S(=O)(=O)Nc1ccccc1	x	i	i	1%
Cc1cccc(N2C(=O)N(CC(=O)C(C)(C)C)c3ccccc3S2(=O)=O)c1C	x	u	u	28%
CC(C)(C)OC(=O)/C=C/[C@@H](CC1CCCC1)Sc1ccc(C(C)(C)C)cc1	x	x	i	x
CC(C)Oc1ccc(C2CC(=O)N(c3cccc(Br)c3)C2=O)cc1 (configuration not stated)	9%	i	i	20µM*
COC(=O)CC1(c2ccccc2)C(=O)c2ccccc2C1=O	6%	i	i	-13%
Cc1ccc(-c2ccc(CN3C(C)C(=O)N(Cc4cn(Cc5ccco5)nn4)CCS3(=O)=O)cc2)cc1 (configuration not stated)	u	i	u	u
CCOC(=O)[C@]12CCC=C1N(CCC1=CCCCC1)C(=O)[C@H](CC(=O)NCCCOC)C2	-3%	i	i	22%
COc1ccc(Cl)cc1NC(=O)COC(=O)C1CCCCC1	1%[1.84 µM]	u	i	13µM*
COc1ccc(C2(c3ccc(OC)cc3)NC(=O)N(CC(=O)NC3(C#N)CCCCC3)C2=O)cc1	1%[1.84 µM]	i	14µM*	-5%
CCOc1ccccc1NC(=O)c1sc2nc(C)nc(N3CCOCC3)c2c1C	-14%	i	i	7.9µM*
c1ccc(CSc2ncccn2)cc1	-4%	i	i	-12%
Cn1c2ccccc2c2ncn(CCC3=CCCCC3)c(=O)c21	-4%	i	i	13µM*
SMILES	aSyn rescue	Abeta yeast res	FUS suppressor	TDP43 rescue
COc1ccc(OC)c(CNC(=O)CSc2c3c(nc4cc(Cl)ccc24)CCCC3)c1	x	i	i	15%
Cc1ccc(C(=O)O/N=C(\N)c2cccc([N+](=O)[O-])c2)cc1	-13%	i	i	10µM*
O=C(/C=C/c1ccco1)NC(=S)NNC(=O)c1ccco1	11µM*	u	i	u
O=C(Cc1ccc2ccccc2c1)NO	0%	x	x	x
CC(C)c1ccc(C2c3[nH]c4ccccc4c3C[C@H]3C(=O)N(c4ccccc4C(=O)N4CCC[C@H]4C(=O)O)C(=O)N23)cc1 (some centres not stated)	7%	i	u	13%
CNC(=O)c1cccnc1Nc1cccc(C(F)(F)F)c1	-15%	i	i	18µM*
Cc1cccc(Nc2ncnc3onc(-c4cccc(Cl)c4)c23)c1C	-2%	i	u	13µM*
CC(=O)Nc1ccc(/C=C/c2sc3ccccc3[n+]2CCCCI)cc1	-4%	x	x	x
N/C(=N\OC(=O)CC1CCCCC1)c1ccccn1	4%	i	i	16µM*
Cc1ccnc(Nc2nc(-c3ccc(F)cc3)cs2)c1	-32%	i	i	7.9µM*
O=C(CCCC(=O)OCC(Cl)=C(Cl)Cl)Nc1cccc2ccccc12	-5%	i	i	20%
O=C(NCCOc1ccccc1Cl)C(=O)c1c[nH]c2ccccc12	1%	i	i	11µM*
CCOC(=O)Cn1c(=NC(=O)CSC(C)=O)sc2cc(F)ccc21	-1%	6.3µM*	i	u
CNC(=O)COC(=O)/C=C/c1ccco1	-22%	i	i	0%
Oc1ccc(Br)cc1-c1nc2cnccn2c1NC1CCCC1	11%	i	i	22µM*
Nc1nc(Nc2ccccc2F)sc1C(=O)c1ccccc1	-17%	u	i	22µM*
CC(=O)Nc1ccc(-c2sc(Nc3cccc4ccccc34)n[n+]2-c2ccccc2)cc1	18%	i	32µM*	-4%
CCCCOc1ccc(C(=O)Nc2cccc(C)n2)cc1	-26%	i	x	2.8µM*
CNS(=O)(=O)c1cn(CC(=O)N2CCN(c3ccc(Cl)cc3)CC2)cc1S(=O)(=O)NC	x	i	i	-7%
Cc1cccc(/C(N)=N/OC(=O)Cc2cccs2)c1	-5%	i	i	u
O=C(/C=C/c1ccccc1)NC(=S)NNC(=O)c1cccnc1	7%	u	i	16µM*
Cc1cc(-c2csc(N)n2)c(C)n1Cc1ccco1	-7%	i	28µM*	-11%
CCOC(=O)[C@]12CCCC=C1N(CCC1=CCCCC1)C(=O)[C@H](CC(=O)NCc1cccc3ccccc13)C2	18%	u	i	35µM*
Cc1ccc(N/C(C(Cl)=C(Cl)Cl)=C(/Cl)[N+](=O)[O-])c(C)c1	8%	i	i	13µM*
Cc1cccc(Nc2ncnc3onc(-c4ccc(F)cc4)c23)c1C	-1%	i	u	14µM*
SMILES	aSyn rescue	Abeta yeast res	FUS suppressor	TDP43 rescue
CCc1nnc(NC(=O)CCC(=O)Nc2ccccc2)s1	-4%	i	i	15%
CC(=O)c1cccc(NC(=O)c2sc(Cl)nc2C)c1	5%	i	i	u
COc1ccc(C(=O)Sc2ccc(C)cc2)cc1OC	-2%	i	i	11µM*
CCc1ccc(CNC(=O)c2cc3c(C)nc4ccccc4c3o2)cc1	26%	i	u	20µM*
CCOC(=O)C(=O)NCC(c1cccnc1)N1CCN(c2ccccc2)CC1 (configuration not stated)	x	i	i	19%
O=C(Nc1nc(-c2ccccn2)cs1)c1ccc2c(c1)OCCO2	u	13µM*	i	u
O=C(CCCc1ccccc1)Nc1nccs1	8%	i	i	11µM*
CCN(c1cccc(C)c1)S(=O)(=O)c1nnc(NC(=O)c2ccccc2Cl)s1	x	i	i	24%
